92 molecules from PubChem BioAssay AID738 (SRMLSC, 2007) can be followed below.

The structures appear in SMILES notation. About 4,900 (5%) of roughly 98,000 compounds were called active. Many of the other results were omitted from the sample, so actives are more common in it than they were. Unmarked numbers belong to inactive results. No stated cut-off is given here; in the data, active means inhibition above about 30%; inactive means the rest.

The nature of this assay: yeast control strain growth suppression – counter-screen for post-Golgi transport modulator project, primary screen (AID 738). As to conditions: efflux-deficient yeast background strain, growth absorbance A615, 16 h; at 10 µM; active compounds read high. (In general: A counterscreen serves to expose hits that act by an unwanted route or on another target.)
As for `O=C(NCCc1ccccn1)c1cc(C(=O)C2CCCCC2)c[nH]1`, the inhibition was -1.83%.

As for `CO/N=C/c1ccc(N2CCN(C(=O)c3cccc(Cl)c3)CC2)c([N+](=O)[O-])c1`, the inhibition was -2.25%. Take `N#Cc1ccsc1NC(=O)CN1CCCCC1`: the inhibition is 3.25%. For `O=C(NCCCN1CCOCC1)c1cc2c(s1)CCC2`, the inhibition was -14.4%. For the molecule `CN(C)/C=C(\C#N)C(=O)c1cccnc1Oc1cccc(F)c1`, the inhibition is 10.6%.

As to `CCOc1ccc(CNC(=O)C2CCC(=O)N2C2CCCC2)cc1OC` (configuration not stated), the inhibition was 13.3%. Consider `Cc1[nH]n(-c2ccccc2)c(=O)c1CCOC(=O)c1ccc(C(F)(F)F)cc1`, for which the inhibition was 33.5% (active). Take `COc1ccc2c3c(c(=O)oc2c1OCC(=O)C(C)(C)C)CCCC3`: the inhibition is 7.23%. `Cc1ccc(-c2ccnc3nc(Sc4ncc(C(F)(F)F)cc4Cl)nn23)cc1`: the inhibition was 36.2% (active). Consider `COCCNC(=O)Cn1cc2c(n1)CCCCC2`, for which the inhibition was 2.72%. In the case of `O=C(Nc1ccc(Cl)cc1)c1ccsn1`, the inhibition is 25.9%. On to `c1ccc(CSc2nnc(-c3ccco3)c(-c3ccco3)n2)cc1`, for which the inhibition was 21.3%. In the case of `O=S(=O)(c1ccc(OCC(O)CN2CCN(c3ccccc3Cl)CC2)cc1)N1CCOCC1` (configuration not stated), the inhibition was -0.44%. With `O=C(Nc1ccccc1C(F)(F)F)c1cc(-c2ccc(O)cc2)on1`, the inhibition was 2.42%.

For the molecule `Cn1c2ccccc2n2c(=O)c(=O)n(CC(=O)c3ccc(F)cc3)nc12`, the inhibition is 3.79%. In the case of `Cn1nc(-c2ccc(Cl)cc2)c2cc(C(=O)NCc3ccco3)sc21`, the inhibition was 34.4% (active). As for `Cn1cnc([N+](=O)[O-])c1Sc1ccccc1`, the inhibition is 7.56%.

Take `CC(C)(C)NC(=O)NC(=O)COC(=O)Cn1c(C(F)(F)F)nc2ccccc21`: the inhibition was 2.81%. In the case of `COc1cccc(CNCCc2c[nH]c3ccccc23)c1OCc1ccccc1F`, the inhibition is 15.9%. `COC(=O)Cc1nc2ccccc2[nH]1`: the inhibition was 0.73%. For the molecule `Cc1cc(C)n(-c2nc(SCC(=O)N3CCCC3)c3c4c(sc3n2)CCCC4)n1`, the inhibition is 24.5%. As for `CCOc1ccc(S(=O)(=O)Nc2nc3cc(OC)ccc3s2)cc1`, the inhibition was 2.89%. As to `CCC(c1nnnn1Cc1ccco1)N(CCc1ccccc1)Cc1cc2ccc(OC)cc2[nH]c1=O` (configuration not stated), the inhibition was 5.86%. For the molecule `O=C(Nc1ccccc1N1CCCCC1)c1cccc(F)c1`, the inhibition is 31.6% (active).

On to `CN(C)c1ccc(NC(=S)N(CCc2ccccc2)C2CC(=O)N(c3c(Cl)cccc3Cl)C2=O)cc1` (configuration not stated), for which the inhibition was 5.66%. With `Cc1cccc(C(=O)Nc2ccccc2-c2nnn(CC(=O)Nc3ccc4c(c3)OCCO4)n2)c1`, the inhibition is 6.95%. The value for `COC(=O)c1ccc(C(=O)Nc2cc(Cl)ccc2Cl)cc1NC(=O)c1ccccc1C` was 1.48%. Turning to `COc1cc(/C=N\NC(=O)C2C(=O)NCC2c2ccccc2)cc(OC)c1O` (configuration not stated), the inhibition was -0.14%. On to `CCn1c(=O)cc(OCC(=O)NCCCN2CCN(c3cccc(Cl)c3)CC2)c2ccccc21`, for which the inhibition is 2.45%. The value for `O=C1CCN(C(=O)Nc2ccccc2)N1` was 1.84%; that for `O=C(Nc1cccc2ncccc12)c1ccc(-c2ccc(Cl)cc2Cl)o1` was 37.2% (active). As for `CS(=O)(=O)NCc1ccc(C(=O)NCc2ccccc2)cc1`, the inhibition was 8.59%. With `Brc1ccc(C2=CC(c3ccco3)n3ncnc3N2)cc1` (configuration not stated), the inhibition was 19.2%. The value for `O=c1cc(C(F)(F)F)[nH]c(=O)n1C1CCCCC1` was 23.5%; that for `N#C/C(=C(/O)Cc1cccc2ccccc12)c1nc2ccccc2s1` was 0.29%. Next, `CC1CC2=C(CC1/C=N/NC(N)=S)C(C)(C)CCC2` (configuration not stated): 90.2% (active). The value for `O=C(NC1CCN(C(=S)NCc2ccco2)CC1)c1ccc(F)cc1` was 7.63%; that for `CC(=O)c1sc(NC(=O)c2cccc3ccccc23)nc1C` was -0.59%. Turning to `CCCn1c(SCC(N)=O)nnc1C(C)C`, the inhibition was 5.31%. In the case of `CCOC(=O)CCP(=O)(O)C(O)(c1ccccc1)c1ccccc1`, the inhibition is 2.13%.

As for `Cc1csc(=NC(=O)c2ccccc2)n1CCO`, the inhibition is 7.5%. Next, `O=c1c2ccccc2nnn1CSc1nnnn1-c1ccccc1`: 19.6%. In the case of `CCOC(=O)C1CCN(c2ncnc3c2oc2ccc(Br)cc23)CC1`, the inhibition is 47.4% (active). With `O=C(Cc1ccc(S(=O)(=O)N2CCCC2)s1)NC1CCCCCC1`, the inhibition is 31.8% (active).

In the case of `O=C(COC(=O)C12CC3CC(CC(C3)C1)C2)NCc1ccco1`, the inhibition was 17.3%.

For the molecule `COc1ccc(CCn2nnnc2C(c2ccccc2)N2CCN(C)CC2)cc1OC` (configuration not stated), the inhibition is 22.5%.

As to `O=c1cc(N2CCN(Cc3ccccc3)CC2)c(-c2ccccc2)n[nH]1`, the inhibition is 23.1%. For `Cc1sc(NC(=O)C2C3CCC(O3)C2C(=O)O)c(C(=O)OC(C)C)c1-c1ccc(Cl)cc1` (configuration not stated), the inhibition was 16.9%. The value for `CCCn1c(SCC(=O)Nc2c(C)cccc2C)nnc1C(C)C` was -4.88%; that for `CCOC(=O)CSc1nnc(-c2ccncc2)o1` was 2.24%; that for `COc1ccccc1-n1nnnc1S(=O)(=O)Cc1ccc(Cl)cc1` was 32.4% (active). As to `CC(C)c1ccc(NS(=O)(=O)c2cn(C)c(=O)n(C)c2=O)cc1`, the inhibition was 94.4% (active). Turning to `Nc1ccc(-c2sc(N)nc2-c2ccccc2)cc1`, the inhibition was 2.78%.

With `O=C(NCc1ccco1)c1cc2sccc2n1Cc1ccc(F)cc1`, the inhibition was 27.8%. The value for `O=C(Nc1ccc(Cl)cn1)Nc1cccs1` was 19.8%. With `CC(Oc1ccc2ccccc2c1)C(=O)NNC(=S)NC(=O)c1ccco1` (configuration not stated), the inhibition is 96.2% (active).

In the case of `Cc1ccc2nc(SCc3nnc(-c4ccccc4[N+](=O)[O-])o3)c(C#N)cc2c1`, the inhibition is 23.2%.

In the case of `NS(=O)(=O)c1cccnc1Nc1cccc(Cl)c1`, the inhibition was 7.66%. As to `COc1ccc(-c2cc(C)nc3nc(N)nn23)cc1`, the inhibition is 5.75%.

For `Cc1ccc(CNC(=O)COc2ccc(S(=O)(=O)NC(C)C)cc2)cc1`, the inhibition was 36.6% (active). As to `CC(C)CNC(=S)NNC(=O)c1ccccc1OC(F)F`, the inhibition is 9.35%. For the molecule `CCNC(=S)NNC(=O)Cc1ccccc1`, the inhibition was 8.07%.

In the case of `Cc1cc(C)cc(NC(=O)N2CCC(NC(=O)c3ccc(F)cc3)CC2)c1`, the inhibition is 37.4% (active).

With `O=C(Nc1ccccc1)c1ccc2nsnc2c1`, the inhibition was 12.1%. Next, `COC(=O)c1cc(C(=O)OC)cc(N2C(=O)CC(N3CCN(c4ccccc4)CC3)C2=O)c1` (configuration not stated): -1.95%; `C=CCN(CC=C)C(=O)CN1C(=O)c2ccccc2C1=O`: 3.29%.

Consider `O=C(Nc1cccn(Cc2c(Cl)cccc2Cl)c1=O)c1ccc(Cl)cc1`, for which the inhibition is -8.03%. Next, `CCn1c(/C=C/c2ccc([N+](=O)[O-])o2)nc2ccccc2c1=O`: 68% (active); `C/C(=N\NC(=O)c1ccccc1C)c1ccc(N2CCOCC2)cc1`: -0.44%. Take `O=[N+]([O-])c1cccc(-c2nnc3c4ccccc4c4ccccc4n23)c1`: the inhibition is 6.93%. Consider `CC(=O)c1c(C)[nH]c(C(=O)NCc2ccc(C)cc2)c1C`, for which the inhibition is 5.25%.

Take `CC(=O)Nc1cccc(/C(C)=N/NC(=O)c2ccccc2Cl)c1`: the inhibition is 5.79%. Regarding `CCCCCCn1c(SCC(=O)c2ccccc2)nc2c1c(=O)[nH]c(=O)n2C`, the inhibition is 12.4%. Regarding `Cc1ccc(-c2nc3ccccc3[nH]2)cc1NC(=O)c1sc2ccccc2c1Cl`, the inhibition was 12.1%.

Regarding `Cc1cccc(-n2ncc(C#N)c2-n2cccc2)c1`, the inhibition was 20.2%. Turning to `CN1CCN(C(=O)C2C3C=CC(C3)C2C(=O)O)CC1` (configuration not stated), the inhibition was 36.6% (active). Consider `C=CCOC(=O)C1=C(C)NC(C)=C(C(=O)OCC=C)C1c1cccs1`, for which the inhibition is 39.5% (active). As to `OC(COc1cccc(OCC(O)CN2CCCC2)c1)CN1CCCC1` (configuration not stated), the inhibition is 0.3%. Next, `CCOC(=O)C(=CNc1cccc(C)n1)C(=O)OCC`: -2.27%. With `O=C(OCC(O)C(O)COC(=O)c1ccccc1)c1ccccc1` (configuration not stated), the inhibition is 5.59%.

For `O=C1CC(NNc2ccccc2)C(=O)N1c1cccc(Cl)c1` (configuration not stated), the inhibition is -2.74%. With `Cn1c(C(=O)NCCCN2CCN(c3cccc(Cl)c3)CC2)cc2c(=O)n(C)c3ccccc3c21`, the inhibition is 95.8% (active).

As to `O=C(Nc1ccc2c(c1)CCC2)c1cccc(S(=O)(=O)N2CCN(c3ccc(F)cc3)CC2)c1`, the inhibition was 17.8%. On to `COCCCNC(NC(=O)c1ccc(C)cc1)C(Cl)(Cl)Cl` (configuration not stated), for which the inhibition was -2.93%. Consider `CCOC(=O)CSC1=C(C#N)C(c2sccc2C)CC(=O)N1` (configuration not stated), for which the inhibition was 11.5%. The value for `CC(C)CC(=O)N/C(N)=N/c1nc2ccccc2s1` was 13.9%; that for `Cn1c(SCc2nc3ccccc3s2)nnc1-c1ccc2c(c1)OCO2` was 33.8% (active); that for `Cc1cc(C)n(C(=O)c2ccc(C)c(S(=O)(=O)N3CCOCC3)c2)n1` was 11.4%.

For the molecule `COc1ccc2c(c1OC)C(=O)c1ccccc1C2=O`, the inhibition was 1.8%.

Consider `O=C(Nc1ccc(Br)c2cccnc12)c1ccc(Cn2cc([N+](=O)[O-])cn2)o1`, for which the inhibition is 30.3% (active).

Regarding `CCc1ccc(NC(=O)CSc2nc3ccccc3c(=O)n2CCN2CCOCC2)cc1`, the inhibition was 7.51%. `O=C(Nc1ccc2sc3ccccc3c(=O)c2c1)c1ccccc1Cl`: the inhibition was -1.51%.

One may read the inhibition as the change of the read-out against control, counted positive when it falls.
